# Assay results: PubChem BioAssay (NCATS)
# A number with no mark means an inactive call. Results filed as inconclusive are left out. Entries that show only a call come without a potency. Active and inactive are the calls of the source. Unless noted, calls come from the whole dose curve; as a rule, active = well fitted curve in the direction sought with a large enough effect; inconclusive = small, poorly fitted or top-dose-only effect, or another doubt; inactive = no such curve, though single readings can be large; an effect the other way counts as inactive or inconclusive.
# Key:
# [1] = qHTS for differential inhibitors of proliferation of Plasmodium falciparum line 7G8 (AID 1815); conditions: Plasmodium falciparum 7G8 proliferation inhibition; series mostly up to 28.7 µM;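 note: parasite growth measured after three days of incubation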; note: potency is the fitted concentration of half-maximal effect
# [2] = qHTS for differential inhibitors of proliferation of Plasmodium falciparum line GB4 (AID 1816); conditions: Potency: Plasmodium falciparum GB4 proliferation inhibition; series mostly up to 28.7 µM;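 note: parasite growth measured after 72 h incubation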
# [3] = qHTS for differential inhibitors of proliferation of Plasmodium falciparum line 3D7 (AID 1876);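 note: parasite growth measured after three days of culture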; conditions: P. falciparum 3D7 proliferation inhibition; series mostly up to 28.7 µM
# [4] = qHTS for differential inhibitors of proliferation of Plasmodium falciparum line Dd2 (AID 1882); conditions: Potency: Plasmodium falciparum Dd2 proliferation inhibition; series mostly up to 28.7 µM;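 note: compound exposure of 72 h on infected erythrocytes; nearly all actives have a fitted effect of over 65% in size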
# How it was run: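 RBC culture, 0.3% parasitemia / 2.5% Hct final; cpd added by pin tool in DMSO; 72 h, 37 C, 5% CO2; lysis buffer + SYBR Green I, o/n RT dark; FI 485/535; norm. to artemisinin 0.29 uM and DMSO.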
# [5] = qHTS for differential inhibitors of proliferation of Plasmodium falciparum line W2 (AID 1883); conditions: Potency: Plasmodium falciparum W2 proliferation inhibition; series mostly up to 28.7 µM;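 note: parasites grown with compound for 72 h before lysis and staining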; note: potency is the fitted concentration of half-maximal effect
# [6] = qHTS for differential inhibitors of proliferation of Plasmodium falciparum line HB3 (AID 1886); conditions: Potency: Plasmodium falciparum HB3 proliferation inhibition; series mostly up to 28.7 µM;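 note: parasites grown with compound for 72 h before SYBR Green readout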
# [7] = target: M-phase phosphoprotein 8 (Homo sapiens) (UniProt Q99549); assay: qHTS Validation Assay for Inhibitors for MPP8 Chromodomain Interactions with Methylated Histone Tails (AID 488949); conditions: AlphaScreen MPP8 binding to H3K9me3 peptide; series mostly up to 114 µM;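 note: 50 nM MPP8 with 50 nM peptide preformed then compounds added for 30 min; AlphaScreen signal from MPP8 chromodomain bound to biotinylated H3K9me3 peptide; top concentration of the series differs between compounds; nearly all actives have a fitted effect of over 55% in size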
# How it was run: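 Chemiluminescent proximity assay: histidine-tag capture via nickel acceptor beads, biotin peptide via streptavidin donor beads. Protein and peptide each at 50 nM, pH 7.4, with 30 min incubations at room temperature for complex formation, compound exposure and bead binding.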
# [8] = target: Transient receptor potential cation channel subfamily V member 1 (Homo sapiens) (UniProt Q8NER1); assay: HTS Assay for Compounds that Act as Enhancers of the Vanilloid Receptor 1 (AID 488979); conditions: TRPV1-expressing cells, enhancer of channel activity, stimulated with capsaicin at EC20; series mostly up to 41.7 µM
# How it was run: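 Calcium influx kinetics via Fluo-8 (480/520 nm) in TRPV1-expressing cells, 2000/well cultured overnight at 35.5C. Compound-alone read 3 min (agonist phase), followed by EC20 capsaicin challenge for 2 min (enhancer phase).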
# [9] = target: Thyrotropin receptor (Homo sapiens) (UniProt P16473); assay: qHTS Assay for Antagonists of the Thyroid Stimulating Hormone Receptor (AID 488980); conditions: TSHR-expressing cells, cAMP antagonist read-out; series mostly up to 57.5 µM
# How it was run: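 Inhibition of TSH-stimulated cAMP accumulation was quantified by homogeneous time-resolved FRET in TSHR-transfected HEK293 cells. Agonist: TSH, 4 nM final (EC80).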
# [10] = target: Thyrotropin-releasing hormone receptor (Homo sapiens) (UniProt P34981); assay: qHTS for Small Molecule Agonists and Allosteric Enhancers of Human TRH Receptor: Validation Screen for Agonists (AID 493127;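 active = calcium activation more than 3 SD above the typical response in the agonist read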;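 note: intracellular calcium rise by fluo-8 fluorescence before TRH EC20 addition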); conditions: TRH receptor agonist cell assay; at 2 µM; stronger effect = higher value
# How it was run: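 Read-out: intracellular calcium release measured kinetically by FDSS (fluo-8, ex 480/em 530 nm), 1 reading/s after a 10-cycle baseline. TRHR cells, 2000/well, cultured 18 h at 33.5C, dye-loaded at room temp. Compound-evoked positive calcium signal flags agonists.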
# [11] = target: Galactokinase (Homo sapiens) (UniProt P51570); assay: qHTS Validation Assay for Inhibitors of Human Galactokinase (GALK) (AID 493189); conditions: purified human GALK enzyme activity, qHTS 7-point titration; series mostly up to 57.5 µM
# How it was run: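 Enzyme activity is inferred from ATP consumption: human GALK phosphorylates galactose (100 uM) using 35 uM ATP for 1 h at room temperature, and luciferase-based Kinase-Glo Plus reports unconsumed ATP.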
# [12] = Validation screen for small molecules that induce DNA re-replication in SW480 colon adenocarcinoma cells (AID 504364); conditions: DNA re-replication phenotype (high-content imaging); series mostly up to 46.1 µM
# How it was run: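 Read-out: total Hoechst intensity of nuclei by fluorescence scanning imager; hits raise the fraction of nuclei with elevated DNA content. Cells received compound for 48 hr at 37 C before a 40 min stain.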
# [13] = target: Muscarinic acetylcholine receptor M1 (Rattus norvegicus) (UniProt P08482); assay: qHTS Assay for Antagonists of Acetylcholine Muscarinic M1 Receptor: Kinetic Measurement of Intracellular Calcium Response (AID 943); conditions: M1-expressing cells, kinetic intracellular calcium fluorescence; series mostly up to 35.3 µM;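 note: Fluo-4 calcium signal as peak divided by basal fluorescence over 4 min; nearly all actives have a fitted effect of over 75% in size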
# How it was run: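 Read-out: peak over basal Fluo-4 fluorescence, kinetic at 1 Hz for 4 min after EC80 carbachol (100 nM final). Rat M1-CHO cells, dye loaded 1 h at 37C, compound added 10 min before agonist.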
# [14] = target: ATP-dependent 6-phosphofructokinase (Trypanosoma brucei brucei) (UniProt O15648); assay: qHTS Assay to Find Inhibitors of T. brucei phosphofructokinase: hit validation (AID 492961);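 note: luminescence reports ADP formed as PFK phosphorylates fructose-6-phosphate with ATP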; conditions: T. brucei PFK, ADP-Glo luminescence; series mostly up to 51.4 µM
# How it was run: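 Measures ADP output of PFK (1.25 nM) at 0.1 mM ATP, 0.5 mM F6P, pH 8.0 TEA buffer with 5 mM MgCl2. No-enzyme wells define full inhibition; uninhibited enzyme wells define zero.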
# [15] = target: Luciferin 4-monooxygenase (Photinus pyralis) (UniProt P08659); assay: Biochemical firefly luciferase enzyme assay for NPC (AID 624030);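 note: purified P. pyralis luciferase at 10 nM with luciferin and ATP substrate; nearly all actives have a fitted effect of over 70% in size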; conditions: purified P. pyralis luciferase, luminescence, 5 min; series mostly up to 58.6 µM
# How it was run: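 Direct inhibition of firefly luciferase enzyme (10 nM final, 50 mM Tris Acetate) assessed by luminescence within 5 minutes. Percent activity scaled between DMSO and PTC124 positive control, with concentration-effect curves classified by fit quality and response.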
# [16] = S16 Schwann cell viability assay (CellTiter-Glo assay) (AID 624031); conditions: S16 rat Schwann cells viability, 24 h; series mostly up to 57.5 µM;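 note: cellular ATP luminescence as a viability measure; nearly all actives have a fitted effect of over 70% in size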
# How it was run: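 Native S16 rat Schwann cells, 500-750 cells/well in DMEM with 10% FBS, dosed with compound after overnight culture and incubated 24h at 37 degree Celsius/5% CO2. Viability by CellTiter-Glo luminescence; % activity normalized to no-cell wells and DMSO-treated cells.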
# [17] = S16 Schwann cell PMP22 intronic element firefly luciferase assay (AID 624032); conditions: S16 rat Schwann cells, PMP22 element FLuc, 24 h; series mostly up to 57.5 µM; note: nearly all actives have a fitted effect of over 30% in size
# How it was run: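 Luciferase reporter of PMP22 intronic-element expression in stably transfected S16 rat Schwann cells, read by ONE-Glo luminescence after 24 h compound exposure at 37 C. Activity scaled between DMSO (0%) and positive-control PTC124; concentration-effect curves quality-classified.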
# 3D7 = assay: qHTS profiling for inhibitors of Plasmodium falciparum proliferation (AID 504749); note: nearly all actives have a fitted effect of over 60% in size; conditions: P. falciparum in erythrocytes, SYBR Green DNA, 72 h; series mostly up to 28.7 µM
# How it was run: (§1)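 In a 72 h erythrocytic culture (37 C, humidified, 5% CO2) at 2.5% hematocrit and 0.3% starting parasitemia, compounds were tested; SYBR Green I in detergent lysis buffer stained parasite DNA overnight.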
# 7G8 = assay: as above; conditions: P. falciparum in erythrocytes, SYBR Green DNA, 72 h; series mostly up to 28.7 µM
# How it was run: as §1
# AA1029 = assay: as above; conditions: P. falciparum in erythrocytes, SYBR Green DNA, 72 h; series mostly up to 28.7 µM
# How it was run: as §1
# Thyrotropin-releasing hormone receptor (Homo sapiens), sequence (P34981 whole entry, looked up): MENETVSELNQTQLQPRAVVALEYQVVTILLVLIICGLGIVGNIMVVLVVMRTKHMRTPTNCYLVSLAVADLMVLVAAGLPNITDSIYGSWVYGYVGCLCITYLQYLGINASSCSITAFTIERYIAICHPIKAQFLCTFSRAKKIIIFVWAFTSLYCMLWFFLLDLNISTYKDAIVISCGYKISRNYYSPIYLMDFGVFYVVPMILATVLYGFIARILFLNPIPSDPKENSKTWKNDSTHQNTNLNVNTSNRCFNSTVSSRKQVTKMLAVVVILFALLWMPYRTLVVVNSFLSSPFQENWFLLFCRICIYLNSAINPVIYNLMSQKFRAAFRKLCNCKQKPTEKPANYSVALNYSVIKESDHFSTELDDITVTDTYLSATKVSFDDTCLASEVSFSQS
# Transient receptor potential cation channel subfamily V member 1 (Homo sapiens), sequence (Q8NER1 whole entry, looked up): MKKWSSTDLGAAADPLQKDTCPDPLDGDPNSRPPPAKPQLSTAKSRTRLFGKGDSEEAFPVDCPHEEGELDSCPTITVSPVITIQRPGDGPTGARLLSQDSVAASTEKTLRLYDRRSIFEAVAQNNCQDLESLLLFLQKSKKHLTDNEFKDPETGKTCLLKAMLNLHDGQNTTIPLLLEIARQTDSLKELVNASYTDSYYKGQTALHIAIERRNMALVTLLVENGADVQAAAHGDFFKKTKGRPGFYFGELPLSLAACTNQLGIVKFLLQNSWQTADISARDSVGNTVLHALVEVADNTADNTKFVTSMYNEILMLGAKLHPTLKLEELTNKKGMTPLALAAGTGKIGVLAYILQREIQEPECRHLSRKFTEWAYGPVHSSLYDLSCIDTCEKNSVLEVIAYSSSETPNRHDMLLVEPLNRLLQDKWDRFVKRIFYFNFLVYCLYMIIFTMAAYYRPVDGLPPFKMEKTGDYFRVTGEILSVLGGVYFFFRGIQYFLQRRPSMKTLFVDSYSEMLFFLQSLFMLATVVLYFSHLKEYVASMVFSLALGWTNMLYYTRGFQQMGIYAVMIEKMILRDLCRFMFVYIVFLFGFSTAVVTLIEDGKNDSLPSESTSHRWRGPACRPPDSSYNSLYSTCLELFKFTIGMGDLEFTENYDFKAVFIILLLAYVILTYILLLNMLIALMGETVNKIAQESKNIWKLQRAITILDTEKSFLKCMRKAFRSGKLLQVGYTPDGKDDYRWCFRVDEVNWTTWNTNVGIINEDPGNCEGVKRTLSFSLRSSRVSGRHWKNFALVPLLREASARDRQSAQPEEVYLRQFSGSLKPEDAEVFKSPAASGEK
# Thyrotropin receptor (Homo sapiens), sequence (P16473 whole entry, looked up): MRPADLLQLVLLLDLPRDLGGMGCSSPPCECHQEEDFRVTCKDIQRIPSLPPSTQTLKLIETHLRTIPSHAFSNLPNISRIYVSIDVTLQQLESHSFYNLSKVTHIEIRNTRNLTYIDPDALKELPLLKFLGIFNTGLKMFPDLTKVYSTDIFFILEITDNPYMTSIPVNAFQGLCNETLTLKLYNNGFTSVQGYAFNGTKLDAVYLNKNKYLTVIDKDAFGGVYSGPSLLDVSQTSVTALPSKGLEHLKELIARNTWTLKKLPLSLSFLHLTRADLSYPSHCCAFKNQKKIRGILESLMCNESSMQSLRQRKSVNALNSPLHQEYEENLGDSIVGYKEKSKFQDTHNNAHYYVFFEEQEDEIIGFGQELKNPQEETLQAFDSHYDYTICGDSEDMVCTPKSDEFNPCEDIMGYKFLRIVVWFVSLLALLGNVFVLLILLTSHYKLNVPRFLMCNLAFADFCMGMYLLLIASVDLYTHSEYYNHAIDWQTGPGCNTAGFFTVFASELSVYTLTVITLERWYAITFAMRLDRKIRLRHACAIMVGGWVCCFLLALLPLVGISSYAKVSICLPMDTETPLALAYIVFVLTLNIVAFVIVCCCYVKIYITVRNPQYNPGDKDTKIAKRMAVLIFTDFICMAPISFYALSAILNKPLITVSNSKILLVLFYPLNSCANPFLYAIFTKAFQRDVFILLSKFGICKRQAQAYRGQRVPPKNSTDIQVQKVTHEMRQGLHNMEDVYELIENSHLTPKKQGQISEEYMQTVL
# Galactokinase (Homo sapiens), sequence (P51570 whole entry, looked up): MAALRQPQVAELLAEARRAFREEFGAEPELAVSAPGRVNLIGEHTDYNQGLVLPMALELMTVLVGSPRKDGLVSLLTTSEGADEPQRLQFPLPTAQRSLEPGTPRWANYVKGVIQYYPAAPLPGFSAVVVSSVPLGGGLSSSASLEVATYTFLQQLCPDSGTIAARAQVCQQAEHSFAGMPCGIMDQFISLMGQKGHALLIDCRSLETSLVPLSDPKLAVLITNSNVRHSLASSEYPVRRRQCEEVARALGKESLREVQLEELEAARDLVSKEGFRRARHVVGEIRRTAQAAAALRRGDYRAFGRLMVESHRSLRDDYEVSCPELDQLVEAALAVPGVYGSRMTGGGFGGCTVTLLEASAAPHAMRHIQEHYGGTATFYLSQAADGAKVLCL
# Luciferin 4-monooxygenase (Photinus pyralis), sequence (P08659 whole entry, looked up): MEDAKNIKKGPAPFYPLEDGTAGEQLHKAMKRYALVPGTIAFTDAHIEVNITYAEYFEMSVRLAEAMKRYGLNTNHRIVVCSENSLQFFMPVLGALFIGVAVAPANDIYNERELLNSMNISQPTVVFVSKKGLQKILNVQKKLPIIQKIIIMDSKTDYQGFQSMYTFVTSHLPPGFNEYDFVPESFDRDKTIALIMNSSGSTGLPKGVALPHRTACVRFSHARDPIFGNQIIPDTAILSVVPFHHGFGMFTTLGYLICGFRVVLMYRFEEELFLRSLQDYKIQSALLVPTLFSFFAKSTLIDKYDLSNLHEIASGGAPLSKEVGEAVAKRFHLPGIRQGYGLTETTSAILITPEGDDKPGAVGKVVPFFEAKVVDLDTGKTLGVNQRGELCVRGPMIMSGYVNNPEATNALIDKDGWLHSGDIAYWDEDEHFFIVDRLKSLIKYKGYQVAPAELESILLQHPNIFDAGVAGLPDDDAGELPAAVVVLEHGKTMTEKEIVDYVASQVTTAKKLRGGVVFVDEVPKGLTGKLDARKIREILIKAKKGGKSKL
# M-phase phosphoprotein 8 (Homo sapiens), sequence (Q99549 whole entry, looked up): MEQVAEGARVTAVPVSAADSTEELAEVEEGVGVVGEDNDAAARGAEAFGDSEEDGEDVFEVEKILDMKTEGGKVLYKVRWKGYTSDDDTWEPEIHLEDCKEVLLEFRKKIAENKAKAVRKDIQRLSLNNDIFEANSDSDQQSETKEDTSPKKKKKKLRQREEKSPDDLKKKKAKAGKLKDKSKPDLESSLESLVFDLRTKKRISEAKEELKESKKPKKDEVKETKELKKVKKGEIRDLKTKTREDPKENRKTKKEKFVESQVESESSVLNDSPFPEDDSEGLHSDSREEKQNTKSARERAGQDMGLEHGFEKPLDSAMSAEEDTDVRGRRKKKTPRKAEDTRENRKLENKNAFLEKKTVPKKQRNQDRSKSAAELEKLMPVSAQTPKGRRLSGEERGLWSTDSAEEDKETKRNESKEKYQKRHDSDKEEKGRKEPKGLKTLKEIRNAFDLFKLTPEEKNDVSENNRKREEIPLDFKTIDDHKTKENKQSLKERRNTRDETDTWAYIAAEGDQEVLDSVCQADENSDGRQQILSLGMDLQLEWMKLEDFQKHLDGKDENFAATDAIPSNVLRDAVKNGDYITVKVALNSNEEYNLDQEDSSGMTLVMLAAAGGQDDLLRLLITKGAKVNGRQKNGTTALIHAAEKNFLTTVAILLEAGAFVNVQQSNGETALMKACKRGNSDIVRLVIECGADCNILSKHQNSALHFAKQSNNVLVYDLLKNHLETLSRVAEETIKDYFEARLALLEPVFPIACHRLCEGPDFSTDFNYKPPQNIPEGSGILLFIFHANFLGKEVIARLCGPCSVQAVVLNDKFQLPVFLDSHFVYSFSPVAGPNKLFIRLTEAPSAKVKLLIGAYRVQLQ
# ATP-dependent 6-phosphofructokinase (Trypanosoma brucei brucei), sequence (O15648 whole entry, looked up): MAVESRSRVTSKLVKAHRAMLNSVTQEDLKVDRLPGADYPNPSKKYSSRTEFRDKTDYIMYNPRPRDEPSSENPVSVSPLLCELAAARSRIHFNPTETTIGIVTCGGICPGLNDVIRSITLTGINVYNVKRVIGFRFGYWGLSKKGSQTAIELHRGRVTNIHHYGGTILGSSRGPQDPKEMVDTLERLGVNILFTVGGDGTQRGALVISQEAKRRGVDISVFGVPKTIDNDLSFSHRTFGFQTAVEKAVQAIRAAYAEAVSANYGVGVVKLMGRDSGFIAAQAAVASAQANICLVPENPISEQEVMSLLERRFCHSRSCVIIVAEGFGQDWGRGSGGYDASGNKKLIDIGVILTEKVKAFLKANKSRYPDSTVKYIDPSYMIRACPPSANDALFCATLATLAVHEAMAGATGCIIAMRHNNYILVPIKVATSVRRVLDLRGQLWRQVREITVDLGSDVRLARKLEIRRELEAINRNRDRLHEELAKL
# Muscarinic acetylcholine receptor M1 (Rattus norvegicus), sequence (P08482 whole entry, looked up): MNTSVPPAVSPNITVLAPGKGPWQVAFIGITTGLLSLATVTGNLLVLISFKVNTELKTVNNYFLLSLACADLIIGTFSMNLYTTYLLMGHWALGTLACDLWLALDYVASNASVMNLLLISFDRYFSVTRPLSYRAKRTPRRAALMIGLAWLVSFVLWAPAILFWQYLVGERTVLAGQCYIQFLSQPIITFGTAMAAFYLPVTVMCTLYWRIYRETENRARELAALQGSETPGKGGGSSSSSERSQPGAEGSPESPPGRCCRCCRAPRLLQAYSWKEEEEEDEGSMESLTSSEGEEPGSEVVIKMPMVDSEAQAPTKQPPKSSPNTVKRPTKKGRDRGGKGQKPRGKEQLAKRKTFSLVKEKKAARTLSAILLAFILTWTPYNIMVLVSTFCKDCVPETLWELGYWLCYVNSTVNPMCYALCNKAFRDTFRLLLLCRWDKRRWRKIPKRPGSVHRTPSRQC
smiles,measurement,setting,value
CCCCCCCCCCCCC/C=C/[C@@H](O)[C@@H](N)CO,Potency,[1],inactive
same,Potency,[2],inactive
same,Potency,[3],inactive
same,Potency,[4],inactive
same,Potency,[5],inactive
same,Potency,[6],inactive
same,Potency,[7],inactive
same,outcome,[8],inactive
same,outcome,[9],inactive
same,activation,[10],0.312%
same,outcome,[11],inactive
same,outcome,[12],inactive
C=C[C@H](N)CCC(=O)O,Potency,[13],inactive
COC(=O)[C@@H]1[C@@H]2C[C@H]3c4[nH]c5ccccc5c4CCN3C[C@@H]2CC[C@@H]1O,outcome,[14],inactive
same,Potency,[15],inactive
same,outcome,[16],inactive
same,Potency,[17],inactive
same,Potency,3D7,inactive
same,Potency,7G8,inactive
same,Potency,AA1029,inactive
COc1ccccc1NC(=O)Nc1nc(-c2cccnc2)nc2ccccc12,Potency,[2],inactive
same,Potency,[3],inactive
same,Potency,[4],inactive
same,Potency,[6],inactive
same,Potency,[7],inactive
same,outcome,[8],inactive
same,outcome,[9],inactive
same,activation,[10],0.25%
same,outcome,[11],inactive
same,outcome,[12],inactive
C[C@@H](C(=O)O)c1ccc(-c2ccccc2)c(F)c1,outcome,[14],inactive
same,Potency,[15],inactive
same,outcome,[16],inactive
same,Potency,[17],inactive
same,Potency,3D7,inactive
same,Potency,7G8,inactive
same,Potency,AA1029,inactive
COc1ccc2c(c1)c(CC(=O)N1CCOCC1)c(C)n2C(=O)c1ccc(Cl)cc1,Potency,[1],10 µM (active)
same,Potency,[5],12.6 µM (active)
same,outcome,[8],inactive
same,outcome,[9],inactive
same,activation,[10],1.25%
same,outcome,[11],inactive
same,outcome,[12],inactive
C[C@@H](/C=C\c1cccc(Oc2ccc(F)cc2)c1)N(O)C(N)=O,Potency,[13],inactive
